Sampled rows, rich in hits. Any-hit rate of the full collection: about 9.3%.
VACV Venus inh – vaccinia inhibition (Venus reporter) | 330,000 compounds, 0.46% hits | Vaccinia virus Venus reporter expression, fluorescence | Potency, µM (doses to about 36.5 µM), inactives show at the top dose activity change, negative = inhibition, usual class: inhibitors | AID 720580; calls by dose curve; tested in A549 cells; note: potency is the fitted concentration of half-maximal effect; nearly all actives have a fitted effect of over 30% in size
HCMV antiviral – blocks human cytomegalovirus replication | HFF cells, HCMV-luciferase reporter, 72 h; active compounds read low | activity change, negative = inhibition, % at 57.5 µM | 410,000 compounds, 4.5% hits; in the data active = activity change below about -60%; inconclusive = no clear call, values can overlap the other calls; inactive = above about -39%
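Luciferase read-out from HCMV-luciferase-infected HFFs (MOI 1 PFU/cell) 72 h post infection at 37C; compounds added after 16 h cell attachment; activity normalized between buffer-only basal and Salinomycin (10uM) inhibitor controls.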
HCV inhibitor – blocks hepatitis C virus. Huh7.5.1 HCVcc-Cre infection, luciferase reporter, 44 h. Potency, µM (titrated, usually from 41.8 µM), for inactives: at the highest dose activity change, negative = inhibition, most hits filed as inhibitors. 340,000 compounds, 3.4% hits; note: potency is the fitted concentration of half-maximal effect
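Infectious HCVcc-Cre (~0.5 moi) was added to cells just after compound, with cells seeded 4 h earlier at 1,000 per well. Luciferase activity after 44 h culture reported infection; substrate was incubated 15 min at room temperature before reading.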
FMDV antiviral – blocks foot and mouth disease virus | AID 1159524 | 410,000 compounds, 1.2% hits | Potency, µM (highest dose often 57.9 µM), for the others: at the highest dose activity change, negative = inhibition, usual class: inhibitors | FMDV antiviral cell-based qHTS; calls by dose curve; tested in HEK293T cells; note: read-out not given here; potency is the fitted concentration of half-maximal effect; nearly all actives have a fitted effect of over 45% in size
Sm TGR block – S. mansoni TGR enzyme inhibition | Q962Y6 | 360,000 compounds, 3% hits | purified TGR, DTNB reduction, TNB absorbance 405 nm | Potency, µM (titrated, usually from 114 µM), for inactives: top-dose activity change, negative = inhibition, usual class: inhibitors; note: potency is the fitted concentration of half-maximal effect; nearly all actives have a fitted effect of over 60% in size
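TGR 20 nM + NADPH 100 uM (dispensed conc.), cpd preinc 15 min RT; start with NADPH (500 uM addition) then DTNB (15 mM addition). Kinetic TNB absorbance, 405 nm filter. Four-parameter Hill fit across titration.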
VACV mCherry inh – inhibitors of vaccinia virus infection (mCherry reporter signal); Vaccinia virus mCherry reporter infection, fluorescence; Potency, µM (titrated, usually from 36.5 µM), for the others: top-dose activity change, negative = inhibition, most hits filed as inhibitors; 310,000 compounds, 0.63% hits; AID 720579; calls by dose curve; tested in A549 cells; note: potency is the fitted concentration of half-maximal effect; nearly all actives have a fitted effect of over 35% in size
Numbers without * were called inactive; i = inactive; ? = inconclusive; nt = no result shown; + = active, no number; [ ] = dose if it differs, or a comment. Unless noted, calls come from the whole dose curve; as a rule, active = well fitted curve in the direction sought with a large enough effect; inconclusive = small, poorly fitted or top-dose-only effect, or another doubt; inactive = no such curve, though single readings can be large; an effect the other way counts as inactive or inconclusive. % is set by controls: 0 for no effect and ±100 for the full control effect.

SMILES	VACV Venus inh	HCMV antiviral	HCV inhibitor	FMDV antiviral	Sm TGR block	VACV mCherry inh
CCCC(NCC(=O)Nc1cc(S(=O)(=O)N2CCOCC2)ccc1OC)c1ccccc1 (stereo unspecified)	-22%	13	?	-15%	-7%	-8%
CCCCCCCCn1sccc1=O	-15%	-2	?	28µM*	0%	-12%
CCn1c(Sc2ccc([N+](=O)[O-])cn2)nnc1-c1ccco1	?	-86*	?	?	-34%	13µM*
COc1ccc(C2NCCc3c2[nH]c2ccccc32)cc1CN1CCc2cc(OC)c(OC)cc2C1C (stereo unspecified)	-12%	nt	11µM*	-15%	-17%	?
CNC(=O)CN(C)S(=O)(=O)c1ccc(OC)c(Cl)c1	-26%	-39	?	-25%	-9%	nt
CN1CCN(S(=O)(=O)c2ccc(NC(=S)NC(=O)c3ccc(Cl)cc3)cc2)CC1	-12%	64	?	-4%	22µM*	-22%
O=C(CSc1nc2ccccc2c2nc(-c3ccccc3)nn12)Nc1ccc(F)cc1	-8%	+	nt	14%	5%	-7%
CC1CCN(Cc2c(C(=O)N/N=C/c3cc(Cl)ccc3O)nnn2-c2nonc2N)CC1	?	-100*	10µM*	-15%	-1%	5µM*
Cc1csc(NC(=O)CSc2ccc([N+](=O)[O-])cn2)n1	nt	-3	0%	0%	-28%	nt
C[C@H]1O[C@H](C2CCCC2)CC2=C1C(=O)OC(C)(C)O2	-3%	31	nt	-22%	nt	23%
C[C@@H]1C[C@H]2[C@@H]3CCC4=CC(=O)C=C[C@]4(C)[C@@]3(Cl)[C@@H](O)C[C@]2(C)[C@@]1(OC(=O)c1ccco1)C(=O)CCl	?	-73*	-22%	?	-31%	?
c1ccc(-c2nc(-c3ccncc3)no2)cc1	-5%	7	-25%	38%	2%	-14%
Cc1ccc(N=Nc2ccc(O)c3ncccc23)cc1C	nt	-98*	?	41%	?	nt
S=C(c1c[nH]c2ccc(Br)cc12)N1CCOCC1	nt	-72*	-1%	0%	15%	nt
CCCn1c(NC(=O)c2ccc([N+](=O)[O-])o2)nc2ccccc21	-10%	-63*	?	-9%	-33%	?
COC(=O)C1=C(C)NC(=O)NC1c1ccc([N+](=O)[O-])o1 (stereo unspecified)	-9%	?	16%	-24%	?	i
Cc1ccc(-c2[nH]ncc2/C=N/n2c(COc3ccccc3C)nc3ccccc3c2=O)cc1	11µM*	-89*	?	-17%	7%	?
N#CCCn1cc(/C=N/NC(N)=S)c(-c2ccc(-c3ccccc3)cc2)n1	nt	-40	11µM*	-29%	0%	nt
CCOC(=O)c1c(NC(=O)C[n+]2ccc(N(C)C)cc2)sc(C)c1C	8%	?	5%	-3%	9%	i
Nc1c(N(C(=O)Nc2ccc(Cl)c(Cl)c2)C2CCCC2)c(=O)[nH]c(=O)n1Cc1ccccc1	-7%	-12	11µM*	?	2%	-23%
O=C(N/N=C/c1ccc(Cl)cc1)c1cc2c(s1)-c1ccccc1CC2	-10%	-11	?	-10%	-3%	nt
CCC(C(=O)O)n1nc(-c2ccccc2)c2cc(Cl)ccc21 (stereo unspecified)	-1%	8	11%	-13%	-9%	-6%
COC(=O)Nc1sc2c(c1C(=O)N1CCOCC1)CCC(C)C2 (stereo unspecified)	nt	-15	?	-8%	45µM*	nt
Cc1ccc(S(=O)(=O)CCC(=O)Nc2nnc(-c3ccccc3S(C)(=O)=O)o2)cc1	-23%	-11	10%	-5%	-32%	?
Cc1nc(NC(=S)NC(=O)COc2ccccc2Cl)ccc1Br	-5%	-22	7%	-18%	1%	-12%
SMILES	VACV Venus inh	HCMV antiviral	HCV inhibitor	FMDV antiviral	Sm TGR block	VACV mCherry inh
COc1ccc(N2CCN(C(=O)c3cc(N4C(=O)C5C6CCC(C6)C5C4=O)ccc3Cl)CC2)cc1 (stereo unspecified)	-13%	-36	6%	?	-12%	-8%
COc1ccccc1Nc1c2ccccc2nc2ccccc12	?	-99*	10µM*	?	-14%	11µM*
CNS(=O)(=O)c1cn(CC(=O)N2CCN(c3cccc(Cl)c3)CC2)cc1S(=O)(=O)NC	-9%	0	nt	6%	9%	-4%
COCCc1nn2c(=O)cc(COC(=O)c3ccc(Br)cc3)nc2s1	-4%	17	nt	-14%	89µM*	i
O=C(c1cccc(S(=O)(=O)N2CCOCC2)c1)N1CCN(C/C=C/c2ccccc2)CC1	-8%	-29	-20%	-21%	-25%	i
O=C(CN(Cc1ccco1)S(=O)(=O)c1cccs1)Nc1ccccc1C(F)(F)F	0%	-11	-13%	-4%	20µM*	nt
Cc1cc(C(=O)N/N=C/c2ccc([N+](=O)[O-])s2)c2ccccc2n1	28µM*	-70*	11µM*	-16%	-16%	10µM*
COc1ccc(NC(=O)CC2C(=O)N(c3ccc(C)cc3)C(=O)N2Cc2ccc3c(c2)OCO3)cc1 (stereo unspecified)	-3%	20	nt	-22%	7%	i
COc1ccc(C2CC(C(F)(F)F)n3nc(C(=O)N(C)Cc4cn(C)nc4C)c(Cl)c3N2)cc1 (stereo unspecified)	-8%	-26	-5%	-18%	-19%	nt
CC(C)C[C@H](NC(=O)c1nc[nH]c1C(=O)NCC(=O)OC(C)(C)C)C(=O)OC(C)(C)C	-10%	-6	-10%[8.37 µM]	-18%	-26%	-11%
COc1cc2ccccc2cc1C(=O)Nc1ccc(N2CCN(C)CC2)cc1	nt	6	13µM*	30%	11%	nt
O=C(CN1C(=O)CCS(=O)(=O)c2ccccc21)Nc1ccc(Cl)cc1	-8%	-16	0%	21%	50µM*	-5%
Cc1cc(NC(=O)CSc2nc(-c3cccs3)nc3ccccc23)no1	nt	1	?	-5%	-9%	nt
COc1cccc(C(NC(C)=O)c2nc(-c3cccc4cccnc34)cs2)c1 (stereo unspecified)	-9%	29	nt	-3%	nt	-12%
Cc1cc2cc(CN(Cc3ccco3)C(=O)C3CCCCC3)c(=O)[nH]c2cc1C	-4%	-10	7%	-28%	-11%	nt
COc1cccc(CN(C)C(=O)c2ccc3nccnc3c2)c1	5%	20	-7%	2%	-9%	nt
O=C1CC(N2CCC(c3nc4ccccc4o3)CC2)C(=O)N1c1ccc(Cl)c(C(F)(F)F)c1 (stereo unspecified)	2%	-1	11%	nt	14µM*	1%
CCOc1ccsc1C(=O)NNC(=O)c1ccco1	nt	6	2%	-20%	-1%	nt
COc1ccc(CCN2CNc3c(c(=O)n(C)c(=O)n3C)C2)cc1	-17%	-15	12%	7%	89µM*	-17%
CCc1nc2ccc(C(=O)N3CCN(C)CC3)cn2c1N(CCC(C)C)CCN(C)C	3%	-72*	nt	-11%	nt	40%

Bioassay records (PubChem)
